According to PubChem BioAssay (EPA / NIEHS):
Calls of active or inactive are those of the source. How the source made its calls: active means hit-call score of the fitted dose curve at least 0.9, where 1 is the maximum; inactive means score below 0.9.

Target: Aryl hydrocarbon receptor (Homo sapiens) (UniProt P35869)
Assay: ATG_Ahr_CIS: Attagene CIS-FACTORIAL HepG2 Assay for human Aryl Hydrocarbon Receptor (Ahr) (AID 2282930)
Conditions: HepG2 AhR cis-factorial reporter transcription; actives raise or lower the signal
Description: ATG_CIS is a cell-based, multiplexed-readout assay that uses HepG2, a human liver cell line, with measurements taken at 24 hours after chemical dosing in a 24-well plate.ATG_Ahr_CIS is one of 52 assay component(s) measured or calculated from the ATG_CIS assay. It is designed to make measurements of mRNA induction, a form of inducible reporter, as detected with fluorescence intensity signals by Reverse transcription polymerase chain reaction (RT-PCR) and Capillary electrophoresis technology.Data from the assay component ATG_Ahr_CIS was analyzed into 1 assay endpoint. This assay endpoint, ATG_Ahr_CIS, was analyzed with bidirectional fitting relative to DMSO as the negative control and baseline of activity. Using a type of inducible reporter, measures of mRNA for gain or loss-of-signal activity can be used to understand the reporter gene at the transcription factor-level as they relate to the gene AHR. Furthermore, this assay endpoint can be referred to as a primary readout, because this assay has produced multiple assay endpoints where this one serves a reporter gene function. To generalize the intended target to other relatable targets, this assay endpoint is annotated to the dna binding intended target family, where the subfamily is basic helix-loop-helix protein.
Human liver HepG2 cells are transiently transfected with multiple reporter transcription units (MRTUs) in 6-well plates using FuGene 6 reagent (Roche; 3 ml FuGene/1 mg DNA). The MRTU constructs are regulated by a cis-regulating element (promoter). […] A major difference between the CIS and TRANS system is that in CIS activities of endogenous TFs are measured, whereas the TRANS assay evaluates changes in activities of exogenous, chimeric NR-Gal4 proteins. […] At the end of 24 hour incubation, total RNA was isolated using TriZol reagent (Invitrogen). The isolated RNA is then reverse-transcribed using oligo(dT) primer and Mo-MLV reverse transcriptase (Invitrogen) with DNAse I (Ambion) treatment for 30 min. The one-tenth of the produced cDNA was amplified by PCR using Taq DNA polymerase (Invitrogen) and two reporter sequence-specific primers. The PCR products were fluorescently labeled by primer extension with 6-arboxyfluorescein (6-FAM) 5'-labeled reporter sequence-specific primer (2 min at 95 C, 20 s at 68 C and 10 min at 72 C) and these products were digested with 5U of HpaI (New England Biolabs) for 2h at 37 C. […] The raw capillary electrophoresis data was processed using Attagraph software (Attagene).

Chain of Aryl hydrocarbon receptor (Homo sapiens) (P35869 whole entry, looked up): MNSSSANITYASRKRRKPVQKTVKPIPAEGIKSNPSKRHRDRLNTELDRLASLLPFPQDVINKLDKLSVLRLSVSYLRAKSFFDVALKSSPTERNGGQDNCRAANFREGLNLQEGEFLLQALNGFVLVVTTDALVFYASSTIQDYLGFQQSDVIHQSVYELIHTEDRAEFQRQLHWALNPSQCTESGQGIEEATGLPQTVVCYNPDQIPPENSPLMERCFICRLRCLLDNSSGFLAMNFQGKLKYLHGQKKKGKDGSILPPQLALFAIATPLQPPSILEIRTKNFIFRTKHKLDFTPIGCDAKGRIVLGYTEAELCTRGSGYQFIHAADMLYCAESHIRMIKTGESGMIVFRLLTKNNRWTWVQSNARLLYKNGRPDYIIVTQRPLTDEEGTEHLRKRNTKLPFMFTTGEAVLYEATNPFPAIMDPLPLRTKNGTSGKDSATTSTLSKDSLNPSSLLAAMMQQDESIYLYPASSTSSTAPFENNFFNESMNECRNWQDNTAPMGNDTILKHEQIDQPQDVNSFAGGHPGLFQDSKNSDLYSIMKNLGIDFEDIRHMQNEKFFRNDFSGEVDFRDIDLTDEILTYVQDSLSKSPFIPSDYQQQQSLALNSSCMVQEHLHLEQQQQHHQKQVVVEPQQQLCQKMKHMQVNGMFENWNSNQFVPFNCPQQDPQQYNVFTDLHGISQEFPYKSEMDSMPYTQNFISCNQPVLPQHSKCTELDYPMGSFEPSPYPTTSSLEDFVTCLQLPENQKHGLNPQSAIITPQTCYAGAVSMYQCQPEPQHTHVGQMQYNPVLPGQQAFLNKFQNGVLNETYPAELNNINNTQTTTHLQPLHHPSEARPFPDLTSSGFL

| Structure (SMILES) | outcome | AC50 |
| --- | --- | --- |
| COCC(=O)O | inactive |  |
| Cc1c(C(=O)c2c[nH]n(C)c2=O)ccc(S(C)(=O)=O)c1C1=NOCC1 | inactive |  |
| CCc1cccc(CC)c1 | inactive |  |
| Nc1ccc(C(=O)OCCCOC(=O)c2ccc(N)cc2)cc1 | inactive |  |
| O=S(=O)(O)c1ccc(Nc2nc(Nc3ccc(C=Cc4ccc(Nc5nc(Nc6ccc(S(=O)(=O)O)cc6)nc(N(CCO)CCO)n5)cc4S(=O)(=O)O)c(S(=O)(=O)O)c3)nc(N(CCO)CCO)n2)cc1 | inactive |  |
| C=CC(=O)OCC(C)OCC(C)OCC(C)OC(=O)C=C (stereo not given) | inactive |  |
| C=Cc1cccc(C)c1 | inactive |  |
| CCCC=C(C=O)CC |  | 100 µM (active) |
| CCCCOC(=O)C(C)CC (stereo not given) | inactive |  |
| C=CCCCCCCCCOC(C)=O | inactive |  |
| Oc1c(Cl)cc(Cl)c(Cl)c1Cl | inactive |  |
| CCCCCCCCC(CO)CCCCCC (stereo not given) | inactive |  |
| O=C(Cl)c1c(Cl)c(Cl)c(C(=O)Cl)c(Cl)c1Cl | inactive |  |
| CC=C(C)C(C)=O | inactive |  |
| [Cl][Sc]([Cl])[Cl] |  | 0.188 µM (active) |
| CC(C)c1ccc(O)c(C(C)C)c1 | inactive |  |
| CCCCNS(=O)(=O)c1ccccc1 | inactive |  |
| CC1(C)CCC[C@]2(C)[C@H]3CC(=O)O[C@]3(C)CC[C@@H]12 | inactive |  |
| Cc1cc(C)c(C=O)c(C)c1 | inactive |  |
| CCC(C)N (stereo not given) | inactive |  |

| Structure (SMILES) | outcome | AC50 |
| --- | --- | --- |
| O=C1CCCCCCCCCCC1 | inactive |  |
| CCCCCCCCCCCC(=O)N(C)CC(=O)O | inactive |  |
| CC(C)CCOCc1ccccc1 | inactive |  |
| CC(C)(C)C1CCC(=O)CC1 | inactive |  |
| C=CC(=O)NCOCCCC | inactive |  |
| NC(=O)Nc1ccccc1 | inactive |  |
| CC1=CC(C)C(C=O)CC1 (stereo not given) |  | 8.87 µM (active) |
| C=CCOC(=O)c1ccc(C(=O)OCC=C)c(C(=O)OCC=C)c1 | inactive |  |
| CCCC(CC)c1ccccc1 (stereo not given) | inactive |  |
| CC(C)CC(=O)OCc1ccccc1 | inactive |  |
| [Cl][Eu]([Cl])[Cl] | inactive |  |
| CCC(C)(O)CCCC(C)C (stereo not given) | inactive |  |
| Nc1cccc(N)n1 |  | 52.3 µM (active) |
| C=C(C)OC(C)=O | inactive |  |
| CCOC(=O)/C=C\C(=O)OCC | inactive |  |
| CCN1CN(CC)CN(CC)C1 | inactive |  |
| CCCCCCCCCCCC(C)=O | inactive |  |
| c1ccc2cnccc2c1 |  | 61.1 µM (active) |
| CCCCCCCCCCCC(=O)OCC | inactive |  |
| CC(CC=O)CC(C)(C)C (stereo not given) | inactive |  |
